The supplement of paper PMC13094657
± gives the standard deviation of the averaged measurements.

How the values were obtained:
MDA-MB-231 [1] = assay: cell viability relative to vehicle unstimulated control (fraction); higher = more viable cells; details: pre-treatment time: 18 h then 24 h IFNg/TNF
MDA-MB-231 [2] = assay: kynurenine production, fold change vs DMSO IFNg/TNF control; higher = more kynurenine produced (less inhibition); details: pre-treatment time: 18 h then 24 h IFNg/TNF
Summary of the method: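 Fold change over cytokine-stimulated vehicle wells on the same plate is the measure used for kynurenine production, averaged across duplicate plates in the first screening round. MDA-MB-231 cells, seeded 24 h beforehand at 7 × 10^4/well in 96-well plates, were pre-treated 18 h with each natural product in 0.1% DMSO and stimulated 24 h at 37°C with IFNγ (1 U/ml) and TNF (6.25 ng/ml). Supernatants were read at 492 nm following trichloroacetic acid and p-dimethylaminobenzaldehyde treatment, against 0–100 μM standards.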
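For cell viability relative to vehicle unstimulated control in this document: viability of the cells left after supernatant collection, read with Deep Blue dye added for 4 h, as absorbance at 570 nm minus 600 nm.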

Row | SMILES | cell viability (MDA-MB-231 [1]) | kynurenine production (MDA-MB-231 [2])
1 | CC1CCC2(O)C(C)(C)C3CCC2(C)C1C3 (centres undefined) [Patchouli alcohol] (compound dose: 10 uM) | 0.994 ± 0.013 | 1.04 ± 0.064
2 | CC(C)=CCC[C@@H](C)[C@@H]1CC[C@]2(C)C3=C(CC[C@@]12C)[C@@]1(C)CC[C@H](O)C(C)(C)[C@@H]1CC3 [Euphol] (compound dose: 10 uM) | 0.977 ± 0.051 | 1.008 ± 0.0013
3 | CC(=O)OCC1=C[C@H]2[C@@H]3C(C)(C)[C@]3(OC(C)=O)[C@H](OC(C)=O)[C@@H](C)[C@]2(O)[C@@H]2C=C(C)C(=O)[C@@]2(O)C1 [Phorbol 12,13,20-triacetate] (compound dose: 10 uM) | 0.868 ± 0.26 | 0.8 ± 0.1
4 | C[C@@H]1O[C@@H](O[C@H]2[C@H](O[C@H]3CC[C@@]4(C)[C@@H](CC[C@]5(C)[C@@H]4CC=C4[C@@H]6CC(C)(C)CC[C@]6(C(=O)O)CC[C@]45C)[C@]3(C)CO)OC[C@H](O[C@@H]3O[C@H](CO)[C@@H](O)[C@H](O)[C@H]3O)[C@@H]2O)[C@H](O)[C@H](O)[C@H]1O [Pulsatilla saponin D] (compound dose: 10 uM) | 0.145 ± 0.0044 | 0.141 ± 0.07
5 | C=CCC(=NOS(=O)(=O)O)S[C@@H]1O[C@H](CO)[C@@H](O)[C@H](O)[C@H]1O (stereo in doubt) [Sinigrin] (compound dose: 10 uM) | 0.933 ± 0.014 | 1.04 ± 0.14
6 | COc1ccc(C[C@H]2COC(=O)[C@]2(O)Cc2ccc(O[C@@H]3O[C@H](CO)[C@@H](O)[C@H](O)[C@H]3O)c(OC)c2)cc1OC [Tracheloside] (compound dose: 10 uM) | 0.8831 ± 0.0055 | 0.824 ± 0.11
7 | CC1(C)CC[C@]2(C(=O)O[C@@H]3O[C@H](CO)[C@@H](O)[C@H](O)[C@H]3O)CC[C@]3(C)C(=CC[C@@H]4[C@@]5(C)CC[C@H](O[C@@H]6O[C@H](C(=O)O)[C@@H](O)[C@H](O)[C@H]6O[C@H]6OC[C@@H](O)[C@H](O)[C@H]6O)C(C)(C)[C@@H]5CC[C@]43C)[C@@H]2C1 [Pseudoginsenoside RT1] (compound dose: 10 uM) | 0.9758 ± 0.0023 | 0.988 ± 0.14
8 | CCCCCCCCCCCCCC(=O)O[C@@]12[C@H](O)[C@@H](C)[C@@]3(O)[C@@H](C=C(CO)C[C@]4(O)C(=O)C(C)=C[C@@H]34)[C@H]1C2(C)C [Phorbol 13-myristate] (compound dose: 10 uM) | 1.03 ± 0.065 | 0.635 ± 0.081
9 | COc1ccc(-c2cc(=O)c3c(O)c(OC)c(O[C@@H]4O[C@H](CO[C@@H]5O[C@@H](C)[C@H](O)[C@@H](O)[C@H]5O)[C@@H](O)[C@H](O)[C@H]4O)cc3o2)cc1 [Pectolinarin] (compound dose: 10 uM) | 0.833 ± 0.26 | 0.907 ± 0.2
10 | C=C[C@]1(C)C[C@@H](OC(=O)CO)[C@]2(C)[C@H](C)CC[C@]3(CCC(=O)[C@@H]32)[C@@H](C)[C@@H]1O [Pleuromutilin] (compound dose: 10 uM) | 1.01 ± 0.057 | 0.861 ± 0.094
11 | C=C(C)[C@H]1C=C[C@@](C)(O)CC1 [cis-Isolimonenol] (compound dose: 10 uM) | 0.972 ± 0.02 | 0.813 ± 0.11
12 | C/C=C(/C)C(=O)O[C@H]1[C@H](O)[C@]2(COC(C)=O)[C@H](O)C[C@]3(C)C(=CC[C@@H]4[C@@]5(C)CC[C@H](O[C@@H]6O[C@H](C(=O)O)[C@@H](O[C@@H]7O[C@H](CO)[C@@H](O)[C@H](O)[C@H]7O)[C@H](O)[C@H]6O[C@@H]6O[C@H](CO)[C@@H](O)[C@H](O)[C@H]6O)[C@](C)(CO)[C@@H]5CC[C@]43C)[C@@H]2CC1(C)C [Isoescin IB] (compound dose: 10 uM) | 1.08 ± 0.074 | 0.802 ± 0.12
13 | CC(=O)OCC1=COC(OC(C)=O)C2C(C)CCC12 (centres undefined) [Teucrein] (compound dose: 10 uM) | 0.889 ± 0.026 | 0.842 ± 0.086
14 | C[C@@H]1O[C@@H](O[C@@H]2[C@@H](O)[C@H](O[C@H]3CC[C@]4(C)[C@H]5CC=C6[C@@H]7CC(C)(C)CC[C@]7(C(=O)O[C@@H]7O[C@H](CO)[C@@H](O)[C@H](O)[C@H]7O)CC[C@@]6(C)[C@]5(C)CC[C@H]4C3(C)C)O[C@H](C(=O)O)[C@H]2O)[C@H](O)[C@H](O)[C@H]1O (compound dose: 10 uM) | 0.941 ± 0.015 | 0.932 ± 0.11
15 | C/C1=C\CC/C(C)=C/C2C(CC/C(C)=C/CC1)C2(C)C (centres undefined) [Casbene] (compound dose: 10 uM) | 1.11 ± 0.042 | 0.871 ± 0.056
16 | C[C@H]1[C@@H](O)O[C@@H]2O[C@@]3(C)CC[C@H]4[C@H](C)CC[C@@H]1[C@@]24OO3 [Dihydroartemisinin] (compound dose: 10 uM) | 0.978 ± 0.069 | 0.688 ± 0.12

Row | SMILES | cell viability (MDA-MB-231 [1]) | kynurenine production (MDA-MB-231 [2])
17 | C=C1C(=O)O[C@@H]2CC(C)=C([C@@H](C)CCCOC(C)=O)[C@@H](O)[C@H]12 [Inulicin] (compound dose: 10 uM) | 0.912 ± 0.096 | 1.16 ± 0.15
18 | OCC1=C[C@@H](O)[C@]2(O[C@@H]3O[C@H](CO)[C@@H](O)[C@H](O)[C@H]3O[C@@H]3O[C@H](CO)[C@@H](O)[C@H](O)[C@H]3O)C=CO[C@@H](O[C@@H]3O[C@H](CO)[C@@H](O)[C@H](O)[C@H]3O)[C@H]12 [Rehmannioside D] (compound dose: 10 uM) | 1.05 ± 0.29 | 0.941 ± 0.072
19 | C[C@@H]1O[C@@H](O[C@@H]2[C@H](O)[C@@H](O)[C@H](O[C@H]3CC[C@@]4(C)C(CC[C@]5(C)C4C=C[C@]46OC[C@@]7(CCC(C)(C)CC74)[C@@H](O)C[C@]65C)C3(C)C)O[C@@H]2CO[C@@H]2O[C@H](CO)[C@@H](O)[C@H](O)[C@H]2O)[C@H](O)[C@H](O)[C@H]1O (some centres undefined) [Saikosaponin C] (compound dose: 10 uM) | 0.928 ± 0.063 | 1.13 ± 0.18
20 | CC1(C)CC[C@]2(C(=O)O)CCC3=C([C@@H](CCl)C[C@@H]4[C@@]5(C)C[C@H](O)[C@H](O)[C@@](C)(C(=O)O)[C@@H]5CC[C@@]34C)[C@@H]2C1 [Tenuigenin] (compound dose: 10 uM) | 0.983 ± 0.068 | 0.952 ± 0.2
21 | C=C(C)[C@@H]1CC[C@]2(C(=O)O)CC[C@]3(C)[C@H](CC[C@@H]4[C@@]5(C)CC[C@H](OC(=O)CC(C)(C)C(=O)O)C(C)(C)[C@@H]5CC[C@]43C)[C@@H]12 [Bevirimat] (compound dose: 10 uM) | 1.018 ± 0.0069 | 0.778 ± 0.15
22 | C/C=C(/C)C(=O)O[C@H]1C(C)=C[C@]23C(=O)[C@@H](C=C4COC(C)(C)O[C@H]4[C@]12O)[C@H]1[C@@H](C[C@H]3C)C1(C)C [Ingenol-5,20-acetonide-3-O-angelate] (compound dose: 10 uM) | 0.971 ± 0.025 | 0.918 ± 0.23
23 | CC(=O)O[C@H]1CC(=O)OC(C)(C)[C@@H]2CC(=O)[C@]3(C)[C@H](CC[C@@]4(C)[C@@H](c5ccoc5)OC(=O)[C@H]5O[C@]543)[C@@]12C [Nomilin] (compound dose: 10 uM) | 1.03 ± 0.023 | 0.942 ± 0.087
24 | C[C@H](CC[C@@H](O)C(C)(C)O)[C@H]1CC[C@@]2(C)[C@@H]3CC=C4[C@@H](CC[C@H](O)C4(C)C)[C@]3(C)[C@H](O)C[C@]12C [Mogrol] (compound dose: 10 uM) | 0.939 ± 0.051 | 0.905 ± 0.15
25 | CC(C)C1=CC(=O)C(C)(C2C(O)CC3(C)C4CC=C5C(CCC(OC6OC(CO)C(O)C(O)C6OC6OC(C)C(O)C(O)C6O)C5(C)C)C4(C)C(=O)CC23C)O1 (centres undefined) [Picfeltarraenin IB] (compound dose: 10 uM) | 1.02 ± 0.067 | 0.771 ± 0.23
26 | CC1(C)CC[C@]2(C(=O)O)CC[C@]3(C)C(=CC[C@@H]4[C@@]5(C)CC[C@H](O)[C@@](C)(CO)[C@@H]5CC[C@]43C)[C@@H]2C1 [Hederagenin] (compound dose: 10 uM) | 1.06 ± 0.2 | 1.07 ± 0.014
27 | C=C1C[C@@]23CC[C@H]4[C@@](C)(CCC[C@@]4(C)C(=O)O)[C@@H]2CC[C@]1(O[C@@H]1O[C@@H](CO)[C@@H](O)[C@H](O)[C@@H]1O[C@@H]1O[C@@H](CO)[C@@H](O)[C@H](O)[C@@H]1O)C3 [Steviolbioside] (compound dose: 10 uM) | 0.904 ± 0.19 | 1.05 ± 0.44
28 | COc1c2cc3c(c1OC)CCN(C)[C@@H]3Cc1ccc(cc1)Oc1cc3c(c(OC)c1OC)CCN(C)[C@@H]3Cc1ccc(cc1)O2 [Cycleanine] (compound dose: 10 uM) | 0.118 ± 0.0024 | 0.198 ± 0.023
29 | CC1=CCC(C(C)C)=CC1 [γ-Terpinene] (compound dose: 10 uM) | 1.07 ± 0.036 | 0.75 ± 0.53
30 | C[C@@H]1O[C@@H](O[C@H]2[C@H](O[C@H]3CC[C@@]4(C)[C@@H](CC[C@]5(C)[C@@H]4CC=C4[C@@H]6CC(C)(C)CC[C@]6(C(=O)O[C@@H]6O[C@H](CO[C@@H]7O[C@H](CO)[C@@H](O)[C@H](O)[C@H]7O)[C@@H](O)[C@H](O)[C@H]6O)CC[C@]45C)[C@]3(C)CO)OC[C@H](O)[C@@H]2O)[C@H](O)[C@H](O[C@@H]2O[C@H](CO)[C@@H](O[C@@H]3O[C@H](CO)[C@@H](O)[C@H](O)[C@H]3O)[C@H](O)[C@H]2O)[C@H]1O [Macranthoidin B] (compound dose: 10 uM) | 0.9895 ± 0.0011 | 0.787 ± 0.18
31 | COc1ccc2c(c1O)-c1c(O)c(OC)cc3c1[C@H](C2)[N+](C)(C)CC3 [Magnoflorine] (compound dose: 10 uM) | 0.966 ± 0.05 | 0.937 ± 0.057
32 | CC1(C)CC[C@]2(C(=O)O)CC[C@]3(C)C(=CC[C@@H]4[C@@]5(C)CC[C@H](O[C@@H]6O[C@H](C(=O)O)[C@@H](O)[C@H](O[C@@H]7OC[C@@H](O)[C@H](O)[C@H]7O)[C@H]6O)C(C)(C)[C@@H]5CC[C@]43C)[C@@H]2C1 [Momordin Ic] (compound dose: 10 uM) | 1.07 ± 0.023 | 0.967 ± 0.2
